Inconclusive results are not listed. Where a call stands in place of a potency, no number is given. Unmarked numbers belong to inactive results. Calls of active or inactive are those of the source. Unless noted, calls follow the shape of the dose curve; as a rule, active = well fitted curve in the direction sought with a large enough effect in the repeat runs; inconclusive = weak or mixed curves; inactive = no such curve, though single readings can be large; an effect the other way counts as inactive or inconclusive.
What was measured:
[1] = target: Luciferin 4-monooxygenase (Photinus pyralis) (UniProt P08659); assay: qHTS assay to identify small molecule inhibitors of firefly luciferase (AID 1224835); also: nearly all actives have a fitted effect of over 25% in size; also: potency is read from the fitted curve at half-maximal effect
Chain of Luciferin 4-monooxygenase (Photinus pyralis) (P08659 whole entry, looked up): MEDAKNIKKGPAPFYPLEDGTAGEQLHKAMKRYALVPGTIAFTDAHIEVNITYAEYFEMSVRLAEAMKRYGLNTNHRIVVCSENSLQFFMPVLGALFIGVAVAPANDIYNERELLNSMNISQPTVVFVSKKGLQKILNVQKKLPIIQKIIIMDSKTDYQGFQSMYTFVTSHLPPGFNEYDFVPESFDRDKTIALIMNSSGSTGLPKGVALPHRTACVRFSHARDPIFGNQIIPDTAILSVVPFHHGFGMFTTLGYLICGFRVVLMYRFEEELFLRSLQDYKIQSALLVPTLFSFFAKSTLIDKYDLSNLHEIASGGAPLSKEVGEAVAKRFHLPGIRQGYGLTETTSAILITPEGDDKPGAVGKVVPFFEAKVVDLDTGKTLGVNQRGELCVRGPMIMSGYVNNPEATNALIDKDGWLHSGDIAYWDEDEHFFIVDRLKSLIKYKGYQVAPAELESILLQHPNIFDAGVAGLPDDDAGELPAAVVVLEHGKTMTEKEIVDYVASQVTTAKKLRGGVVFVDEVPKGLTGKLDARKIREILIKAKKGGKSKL
In short: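 Quantitative HTS format; KM concentrations of both substrates. Purified P. pyralis FLuc activity quantified from luminescence images.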

[2] = qHTS assay to identify small molecule agonists of the constitutive androstane receptor (CAR) signaling pathway - cell viability counter screen (AID 1224836); also: series mostly up to about 92 µM; nearly all actives have a fitted effect of over 45% in size
In short: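 Viability read-out: CellTiter-Fluor fluorescence after 23 h compound exposure at 37 C/5% CO2 in double-stable HepG2-CYP2B6-hCAR cells, with PK11195 present at 0.75 uM final; compounds tested in 15-point titration.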

[3] = qHTS assay to identify small molecule antagonists of the constitutive androstane receptor (CAR) signaling pathway - cell viability counter screen (AID 1224837); also: series mostly up to about 92 µM; nearly all actives have a fitted effect of over 45% in size
In short: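 Fluorescence from CellTiter-Fluor served as the viability signal. Human hepatoma HepG2 cells stably bearing hCAR and CYP2B6-2.2kb received compound plus CITCO (50 nM final) for 23 hr.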

[4] = target: Nuclear receptor subfamily 1 group I member 3 (Homo sapiens) (UniProt Q14994); assay: qHTS assay to identify small molecule antagonists of the constitutive androstane receptor (CAR) signaling pathway (AID 1224838);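 also: HepG2 cells stably expressing hCAR with CYP2B6 luciferase reporter stimulated by CITCO; nearly all actives have a fitted effect of over 40% in size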
Chain of Nuclear receptor subfamily 1 group I member 3 (Homo sapiens) (Q14994 whole entry, looked up): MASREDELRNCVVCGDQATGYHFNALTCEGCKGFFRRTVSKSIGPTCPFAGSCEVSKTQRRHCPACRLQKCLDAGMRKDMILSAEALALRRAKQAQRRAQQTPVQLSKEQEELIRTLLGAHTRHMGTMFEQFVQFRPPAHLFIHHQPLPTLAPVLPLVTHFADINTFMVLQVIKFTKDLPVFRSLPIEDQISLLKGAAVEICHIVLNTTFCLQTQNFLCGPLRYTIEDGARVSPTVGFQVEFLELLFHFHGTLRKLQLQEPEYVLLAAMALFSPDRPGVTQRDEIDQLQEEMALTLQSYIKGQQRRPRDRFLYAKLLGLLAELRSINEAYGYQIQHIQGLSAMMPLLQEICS
In short: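 Quantitative HTS in double-stable HepG2-CYP2B6-hCAR cells. After 4 h plating, cells get compound (15 concentrations) and CITCO at 50 nM final, incubate 24 h at 37 C, then ONE-Glo luminescence is read.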

[5] = target: Nuclear receptor subfamily 1 group I member 3 (Homo sapiens) (UniProt Q14994); assay: qHTS assay to identify small molecule agonists of the constitutive androstane receptor (CAR) signaling pathway (AID 1224839); also: nearly all actives have a fitted effect of over 15% in size; also: potency is read from the fitted curve at half-maximal effect
In short: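 Luminescence read-out (ONE-Glo, 30 min, room temperature) from double-stable HepG2-CYP2B6-hCAR cells exposed 24 h to 15-point compound series in presence of 0.75 uM PK11195 final.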

[6] = qHTS assay to identify small molecule antagonists of the estrogen related receptor signaling pathway with the pleiotropic PPARgamma coactivator (PGC) from Tox21 10K library - cell viability counter screen (AID 1224840; active = well fitted cell-killing curve with a large enough effect in the repeat runs, not every such curve was filed as active; also: nearly all actives have a fitted effect of over 40% in size)
In short: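 Compounds in DMSO, alongside positive and negative controls, were pinned onto PGC/ERR cells (2,000 per well). Exposure lasted 17.5 hours at 37 C, followed by a 30-minute CellTiter-Fluor incubation and fluorescence reading.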

[7] = target: Thyrotropin receptor (Homo sapiens) (UniProt P16473); assay: qHTS assay to identify small molecule agonists of the thyroid stimulating hormone receptor (TSHR) signaling pathway (AID 1224843; calls by dose curve; also: nearly all actives have a fitted effect of over 45% in size)
Chain of Thyrotropin receptor (Homo sapiens) (P16473 whole entry, looked up): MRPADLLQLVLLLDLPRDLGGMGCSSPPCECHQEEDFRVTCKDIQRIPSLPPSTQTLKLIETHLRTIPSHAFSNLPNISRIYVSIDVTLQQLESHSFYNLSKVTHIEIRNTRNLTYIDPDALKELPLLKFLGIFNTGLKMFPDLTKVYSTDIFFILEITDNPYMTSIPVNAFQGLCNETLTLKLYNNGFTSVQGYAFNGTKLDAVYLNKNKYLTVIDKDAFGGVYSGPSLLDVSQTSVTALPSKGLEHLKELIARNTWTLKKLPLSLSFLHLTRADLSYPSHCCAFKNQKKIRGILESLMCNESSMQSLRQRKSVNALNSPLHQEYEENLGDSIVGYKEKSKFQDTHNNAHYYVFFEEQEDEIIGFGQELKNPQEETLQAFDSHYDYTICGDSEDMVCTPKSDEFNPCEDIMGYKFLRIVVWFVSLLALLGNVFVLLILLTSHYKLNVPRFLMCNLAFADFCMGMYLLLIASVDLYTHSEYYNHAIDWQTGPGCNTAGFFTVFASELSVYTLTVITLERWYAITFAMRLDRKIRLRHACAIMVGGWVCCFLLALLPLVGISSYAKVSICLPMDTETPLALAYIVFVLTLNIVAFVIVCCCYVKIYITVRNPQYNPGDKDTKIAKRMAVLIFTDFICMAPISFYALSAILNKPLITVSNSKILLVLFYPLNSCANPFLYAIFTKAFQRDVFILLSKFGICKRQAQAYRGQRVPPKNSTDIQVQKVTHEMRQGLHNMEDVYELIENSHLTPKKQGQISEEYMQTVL
In short: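 Cell line HEK293 with TSHR; density 800/well. Exposure 30 min RT. Readout HTRF cAMP (cAMP-d2/anti-cAMP-cryptate), 1 h RT before reading.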

[8] = qHTS assay to identify small molecule agonists of the hypoxia (HIF-1) signaling pathway - cell viability counter screen (AID 1224844; calls by dose curve; also: nearly all actives have a fitted effect of over 50% in size)
In short: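 Luminescent ATP content (CellTiter-Glo, 30 min, room temperature) served as the viability measure in HRE-bla ME-180 cells exposed to compounds for 17 hrs in low-serum medium (0.5% dialyzed FBS).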

[9] = qHTS assay to identify small molecule antagonists of the estrogen related receptor signaling pathway with the pleiotropic PPARgamma coactivator (PGC) from Tox21 10K library (AID 1224841; call rule not given here; also: actives are mostly falling curves and most rising ones were filed inactive; nearly all actives have a fitted effect of over 50% in size; also: potency is read from the fitted curve at half-maximal effect)
In short: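 Compound exposure ran 18 hours at 37 C in PGC/ERR cells (2,000/well) that had first rested 6 hours in a 37 C/5% CO2 incubator. Luciferase activity was then detected with One-Glo after a 30-minute room-temperature step.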

[10] = qHTS assay to identify small molecule agonists of the estrogen related receptor signaling pathway with the pleiotropic PPARgamma coactivator (PGC) from Tox21 10K library (AID 1224842); also: nearly all actives have a fitted effect of over 15% in size
In short: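 PGC/ERR reporter cells (NTP line) were seeded 2,000 per well, rested 6 h at 37 C/5% CO2, then pin-dosed with compounds in DMSO for 18 h at 37 C; luciferase read by One-Glo luminescence after 30 min at room temperature.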

Compound	Potency [1]	Potency [2]	Potency [3]	Potency [4]	Potency [5]	Potency [6]	Potency [7]	Potency [8]	Potency [9]	Potency [10]
CC1OC(=O)C(C)OC1=O (centres undefined)	inactive	inactive	inactive	inactive	inactive	inactive	inactive	inactive	–	–
CC(C)(O)c1ccc(CNC(=O)c2cccnc2Oc2ccc(F)cc2)cc1	inactive	inactive	inactive	inactive	27.3 µM (active)	inactive	inactive	inactive	48.6 µM (active)	inactive
Nc1ccccc1S(=O)(=O)c1ccccc1	inactive	inactive	inactive	inactive	68.6 µM (active)	inactive	inactive	inactive	–	inactive
COc1ccnc(CS(=O)c2nc3ccc(OC(F)F)cc3[nH]2)c1OC (centres undefined)	inactive	inactive	inactive	inactive	inactive	inactive	inactive	inactive	–	–
NCc1ccccc1Sc1ccccc1CO	inactive	inactive	inactive	inactive	inactive	inactive	inactive	inactive	–	–
Cc1cccc(C)c1NC(=O)CN(CC(=O)O)CC(=O)O	inactive	inactive	inactive	inactive	inactive	inactive	inactive	inactive	–	–
CCCCCCCCCOS(=O)(=O)O	inactive	inactive	inactive	inactive	inactive	inactive	inactive	inactive	–	–
C=CCOc1ccccc1OCC(O)CNC(C)C (centres undefined)	inactive	inactive	inactive	inactive	inactive	inactive	–	inactive	inactive	inactive
CCOC(=O)C(O)c1ccccc1 (centres undefined)	inactive	inactive	inactive	inactive	inactive	inactive	inactive	inactive	inactive	inactive
CCCCCCCCCCCCN1CCCCCC1=O	inactive	inactive	inactive	inactive	61.1 µM (active)	inactive	–	–	inactive	inactive
O=C(O)c1nc(Cl)c(Cl)c(Cl)c1Cl	inactive	inactive	inactive	inactive	17.2 µM (active)	inactive	–	inactive	inactive	inactive
C[Si](C)(CCCN)O[Si](C)(C)CCCN	inactive	inactive	inactive	inactive	inactive	inactive	inactive	inactive	inactive	inactive
CCOC(=O)NCCOc1ccc(Oc2ccccc2)cc1	31.7 µM (active)	inactive	inactive	inactive	48.6 µM (active)	inactive	–	inactive	–	inactive
COC(C)(C)CCO	inactive	inactive	inactive	inactive	inactive	inactive	inactive	inactive	inactive	inactive
C[C@H](CCC(=O)O)[C@H]1CC[C@H]2[C@@H]3CC[C@@H]4C[C@H](O)CC[C@]4(C)[C@H]3C[C@H](O)[C@]12C	inactive	inactive	inactive	inactive	–	–	–	–	–	–
CC[N+]1(CC)CCC(=C(c2ccccc2)c2ccccc2)C1C (centres undefined)	inactive	inactive	inactive	inactive	inactive	inactive	inactive	inactive	–	–
O=CC1CC=CCC1 (centres undefined)	inactive	inactive	inactive	inactive	inactive	inactive	inactive	inactive	–	–
CCCCC(CC)COC(=O)CCCCCCCCC(=O)OCC(CC)CCCC (centres undefined)	inactive	inactive	inactive	inactive	inactive	inactive	inactive	inactive	–	inactive
CCn1cc(C(=O)O)c(=O)c2cnc(N3CCNCC3)nc21	inactive	inactive	inactive	inactive	inactive	inactive	–	inactive	inactive	inactive
CCOc1ccc(O)cc1	inactive	inactive	inactive	inactive	inactive	inactive	inactive	inactive	–	–
CC(=O)NO	inactive	inactive	inactive	inactive	inactive	inactive	inactive	inactive	–	–
CCOC(=O)C(F)(F)F	inactive	inactive	inactive	inactive	inactive	inactive	inactive	inactive	–	–
Cn1c(=O)cc(Oc2ccc(F)cc2F)c2cnc(NCC(C)(C)O)nc21	inactive	inactive	inactive	inactive	inactive	inactive	–	inactive	34.4 µM (active)	inactive

From PubChem BioAssay (Tox21)
